Source: PubChem BioAssay (NCATS)
Results filed as inconclusive are left out. Where a call stands in place of a potency, no number is given. Activity calls are given as the source filed them. The call rests on the fitted dose curve; in most records, active means well fitted inhibition curve with a large enough effect; inconclusive means small, poorly fitted or top-dose-only effect; inactive means flat fitted curve, though single readings scatter.

Each molecule was assayed on CP256 (assay: qHTS profiling for inhibitors of Plasmodium falciparum proliferation (AID 504749; further: nearly all actives have a fitted effect of over 60% in size)). Conditions: P. falciparum in erythrocytes, SYBR Green DNA, 72 h; series mostly up to 28.7 µM.
How it was run: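 Parasite proliferation within erythrocytes, 72 h exposure. Endpoint: SYBR Green I fluorescence after overnight lysis at room temperature. Controls: 0.29 uM artemisinin, DMSO.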
Potency means the concentration at half of the fitted maximal effect.

Question: For `CCCN1CCC[C@H](c2cccc(O)c2)C1`, which Potency is on record?
Answer: inactive

Question: Which Potency does the source give for `O=C(O)COc1ccccc1` here?
Answer: inactive

Question: How did the Potency turn out when `O=[N+]([O-])c1ccc([As](=O)(O)O)cc1` was run?
Answer: 10 µM (active)

Question: For `O=C(O)C(Cl)Cl`, which Potency is on record?
Answer: inactive

Question: With `Cc1cc(O)ccc1Cl` as the molecule, how does the Potency read?
Answer: inactive

Question: With `COC(=O)[C@@H](N)CCCN=C(N)N[N+](=O)[O-]` as the molecule, how does the Potency read?
Answer: inactive

Question: How did the Potency turn out when `CN1C2CCC1CC(OC(=O)c1cc(Cl)cc(Cl)c1)C2` (stereo not given) was run?
Answer: inactive

Question: How did the Potency turn out when `CCCCc1ccc(C(=O)O)nc1` was run?
Answer: inactive

Question: `Cc1ccc(Cl)c(O)c1` was tested. Which Potency did it give?
Answer: inactive

Question: For `CC(C)NC(C)Cc1ccc(I)cc1` (stereo not given), which Potency is on record?
Answer: inactive

Question: Which Potency does the source give for `CC(=O)[O][Hg][c]1ccccc1` here?
Answer: 8.91 µM (active)

Question: Which Potency does the source give for `C=CCN1CC[C@]23CCCCC2[C@H]1Cc1ccc(O)cc13` (stereo not given in full) here?
Answer: inactive

Question: How did the Potency turn out when `NC(=O)CN1CC(O)CC1=O` (stereo not given) was run?
Answer: inactive

Question: `C#CC1(O)CCC2C3CCC4=CC(=O)CCC4(C)C3CCC21C` (stereo not given) was tested. Which Potency did it give?
Answer: inactive

Question: For `CCCCCCCCCC(CC)c1ccc(S(=O)(=O)O)cc1` (stereo not given), which Potency is on record?
Answer: inactive
